Bioassay records from PubChem BioAssay.
Vc quorum ag = inducers of Vibrio cholerae quorum light production without autoinducers. activation, % at 18.7 µM. actives 0.16% (n = 350,000). AID 588436. V. cholerae BH1578 lux reporter, luminescence, 6 h; in the data active means activation mostly above about 9.7%, no sharp cut-off
PrPC surface inh = cell surface PrPC inhibition, primary TR-FRET screen; TR-FRET read-out; inhibition, % at 13.8 µM; actives 0.43% (n = 370,000); AID 720596; in the data active means inhibition above about 24%; further: 0% = median of the test wells and 100% = reference compound wells
PriA SSB inh = blocks PriA binding to SSB C-terminal tail | AlphaScreen SSBct-PriA binding, biotinylated peptide | inhibition, % at 33 µM | actives 0.6% (n = 430,000); in the data active means inhibition mostly above about 37%, no sharp cut-off; inactive means mostly below about 20%;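 further: plate controls were negative control peptide for no effect and reference peptide for full effect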
CCHFV vOTU inh = CCHFV vOTU protease inhibition. Pep-AMC fluorescence. inhibition, % at 11.5 µM. actives 0.55% (n = 370,000); in the data active means inhibition above about 30%; further: 0% = vehicle wells with enzyme and 100% = no enzyme wells
DUSP3 inh = inhibitors of human VHR1 phosphatase (DUSP3); P51452; recombinant VHR phosphatase, pNPP absorbance; inhibition, % at 13.3 µM; actives 0.52% (n = 290,000); AID 1654; in the data active means inhibition above about 50%
TcdB inh = blocks C. difficile toxin B glycohydrolase activity. P18177. TcdB glycohydrolase enzymatic assay, plate reader. inhibition, % at 9.99 µM. actives 0.24% (n = 350,000). AID 652162; in the data active means inhibition above about 10%
Target sequence (P18177 whole entry, looked up): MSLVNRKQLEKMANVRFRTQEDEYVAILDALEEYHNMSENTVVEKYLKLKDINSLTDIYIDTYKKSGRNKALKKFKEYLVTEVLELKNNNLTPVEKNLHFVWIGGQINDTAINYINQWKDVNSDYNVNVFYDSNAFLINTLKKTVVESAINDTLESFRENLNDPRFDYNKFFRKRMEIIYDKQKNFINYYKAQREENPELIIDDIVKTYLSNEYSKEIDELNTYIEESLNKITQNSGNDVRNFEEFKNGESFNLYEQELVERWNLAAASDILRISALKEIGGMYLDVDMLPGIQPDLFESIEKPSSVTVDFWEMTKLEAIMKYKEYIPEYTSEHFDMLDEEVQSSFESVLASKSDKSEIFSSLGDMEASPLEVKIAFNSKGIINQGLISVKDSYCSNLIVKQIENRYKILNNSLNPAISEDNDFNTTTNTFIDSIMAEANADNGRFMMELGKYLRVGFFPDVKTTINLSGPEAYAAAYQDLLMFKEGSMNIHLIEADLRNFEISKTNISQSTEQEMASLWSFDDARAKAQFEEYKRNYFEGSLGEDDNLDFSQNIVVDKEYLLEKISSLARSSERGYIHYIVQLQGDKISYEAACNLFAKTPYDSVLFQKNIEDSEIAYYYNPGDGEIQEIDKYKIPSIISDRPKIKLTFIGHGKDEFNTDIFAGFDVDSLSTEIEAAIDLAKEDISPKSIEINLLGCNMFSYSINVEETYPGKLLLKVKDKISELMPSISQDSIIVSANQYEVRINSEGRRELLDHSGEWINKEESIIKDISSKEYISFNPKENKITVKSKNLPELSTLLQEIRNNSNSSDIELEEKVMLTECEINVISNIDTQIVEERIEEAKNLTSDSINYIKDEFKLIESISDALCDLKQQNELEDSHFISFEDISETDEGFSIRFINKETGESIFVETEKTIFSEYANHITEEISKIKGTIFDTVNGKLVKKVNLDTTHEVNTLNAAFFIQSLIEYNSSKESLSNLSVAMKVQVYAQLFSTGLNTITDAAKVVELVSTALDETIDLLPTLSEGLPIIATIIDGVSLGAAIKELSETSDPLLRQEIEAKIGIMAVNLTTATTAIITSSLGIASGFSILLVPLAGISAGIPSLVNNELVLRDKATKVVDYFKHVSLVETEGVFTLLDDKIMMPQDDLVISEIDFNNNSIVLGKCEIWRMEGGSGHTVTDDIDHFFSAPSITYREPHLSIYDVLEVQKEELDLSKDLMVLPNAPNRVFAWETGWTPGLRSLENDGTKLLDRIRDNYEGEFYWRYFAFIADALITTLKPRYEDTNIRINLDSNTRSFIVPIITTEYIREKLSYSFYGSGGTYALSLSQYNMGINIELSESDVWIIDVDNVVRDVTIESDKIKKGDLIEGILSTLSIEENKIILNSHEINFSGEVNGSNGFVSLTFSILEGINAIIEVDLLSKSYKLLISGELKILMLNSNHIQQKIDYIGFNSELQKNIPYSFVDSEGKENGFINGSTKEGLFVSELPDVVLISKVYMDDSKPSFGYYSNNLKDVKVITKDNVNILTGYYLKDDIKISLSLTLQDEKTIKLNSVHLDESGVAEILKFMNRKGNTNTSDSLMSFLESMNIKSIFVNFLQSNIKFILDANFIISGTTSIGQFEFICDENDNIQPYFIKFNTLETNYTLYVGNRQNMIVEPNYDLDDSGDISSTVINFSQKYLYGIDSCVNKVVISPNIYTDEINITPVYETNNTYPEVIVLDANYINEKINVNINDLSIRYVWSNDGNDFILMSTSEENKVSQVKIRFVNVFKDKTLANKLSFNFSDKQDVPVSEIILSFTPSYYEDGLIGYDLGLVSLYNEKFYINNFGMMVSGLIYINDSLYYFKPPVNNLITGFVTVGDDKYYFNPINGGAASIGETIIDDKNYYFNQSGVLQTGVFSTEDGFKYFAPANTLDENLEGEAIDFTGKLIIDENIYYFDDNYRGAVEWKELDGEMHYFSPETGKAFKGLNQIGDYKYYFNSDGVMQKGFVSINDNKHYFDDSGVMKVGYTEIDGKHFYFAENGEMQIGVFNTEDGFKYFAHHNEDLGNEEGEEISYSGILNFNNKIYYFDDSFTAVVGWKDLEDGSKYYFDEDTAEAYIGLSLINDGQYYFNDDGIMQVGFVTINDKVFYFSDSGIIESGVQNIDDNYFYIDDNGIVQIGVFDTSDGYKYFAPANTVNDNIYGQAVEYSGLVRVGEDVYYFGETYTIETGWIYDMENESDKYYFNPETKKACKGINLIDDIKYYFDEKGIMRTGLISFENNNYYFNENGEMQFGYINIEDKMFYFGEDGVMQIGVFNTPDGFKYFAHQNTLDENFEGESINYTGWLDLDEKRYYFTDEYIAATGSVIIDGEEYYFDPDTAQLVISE
Starred values were filed as active, the others as inactive; i = inactive; . = no result given; ! = not confirmed by another sample. Most compounds without a hit are left out; they make up all but 1.5% or so of the library.

SMILES	Vc quorum ag	PrPC surface inh	PriA SSB inh	CCHFV vOTU inh	DUSP3 inh	TcdB inh
O=S(=O)(NC1c2cccc3cccc(c23)C1N1CCNCC1)c1ccccc1 (stereo not drawn)	i	-10	20	-18	6	.
Cc1ccc(-c2csc(NNC3=NCCCCC3)n2)cc1	.	.	62*	.	.	.
Cc1ccc(C(=O)NC2CC3CCCC(C2)N3Cc2ccccc2)cc1 (stereo not drawn)	0	1	2	-7	53*	1
O=S1(=O)N=C(N/N=C/c2ccccn2)c2ccccc21	0	-4	.	14	13	.
C[C@H]1CN([C@@H](C)CO)S(=O)(=O)c2ccc(-c3ccncc3)cc2O[C@@H]1CN(C)Cc1ccc(Oc2ccccc2)cc1	.	.	.	.	.	20*
c1csc(OC2CCN(C3CCNCC3)CC2)n1	.	.	-13	.	.	.
Cc1nc2ccccn2c1C(=O)N1CCC(c2ccccc2)C1 (stereo not drawn)	.	.	5	.	.	.
COc1cc(OC)cc(N(C(=O)CNC(=O)c2ccco2)C(C(=O)NCC2CCCO2)c2ccccc2)c1 (stereo not drawn)	0	-6	-9	9	58*	2
O=C(Cc1ccc(F)cc1)N1CCC(CSC2=NCCS2)CC1	.	.	2	.	.	.
Cn1c(=O)c2c(nc(CN3CCc4ccccc4C3)n2CCCO)n(C)c1=O	i	3	6	8	8	1
O=C(O)c1ccc2cc[nH]c2c1	.	0	-7	1	54*	.
O=C(OC1CCCCC1)c1ccc2c(c1)C1C=CCC1C(C(=O)O)N2 (stereo not drawn)	.	.	.	.	87*	.
Cc1ccc(CSc2nnc(-c3ccccn3)n2N)cc1	i	1	-4	-12	4	2
CCC(=O)Nc1nnc(SCC(=O)N2c3ccccc3CC2C)s1 (stereo not drawn)	17*	2	-14	-5	3	.
Cc1ccc(C)c(-n2c(Cc3cc(=O)[nH]c(=O)[nH]3)nnc2SCC(=O)Nc2nc(C)cs2)c1	.	.	1	.	.	.
NNC(=O)c1ccccc1OCCOc1ccccc1	0	0	-9	9	55*	2
C=C(C)C(=O)Nc1cccc(C2=NOC3(C2)C[C@@H](C(N)=O)N(C(=O)c2ccc(OC)cc2)C3)c1 (stereo partly drawn)	-1	.	48*	.	45	.
C[C@H](NC(=O)[C@@H]1Cc2ccccc2CN1)C(=O)NC1CCCCC1	i	-2	-12	20	53*	0
O=S(=O)(c1cccs1)N1CCC(c2nc(-c3ccc4c(c3)OCO4)no2)CC1	.	.	-1	.	.	.
CC(C)(C)SC1CCN(C(=O)Nc2cccs2)C1 (stereo not drawn)	.	.	8	.	.	.
CC(C)(C)NC(=O)c1cccc(NC(=O)c2ccc3c(c2)C(=O)N(C(C)(C)C)C3=O)c1	i	-18	15	5	9	0
O=C(Nc1ccccc1)Nc1nc(C(=O)NCCc2c[nH]c3ccccc23)cs1	.	.	41*	.	.	.
COc1ccccc1NC(=O)c1sc(=S)n(-c2cc(C)ccc2C)c1N	.	.	48*	.	.	.
CCCCOc1ccccc1-c1cc(-c2nc(-c3ccc(Br)cc3)no2)[nH]n1	.	.	-26	.	.	.
CCC(C)c1ccccc1OCC(O)CN1CCN(CCN2C(=O)c3cccc4cccc(c34)C2=O)CC1 (stereo not drawn)	.	.	46*!	.	.	.
SMILES	Vc quorum ag	PrPC surface inh	PriA SSB inh	CCHFV vOTU inh	DUSP3 inh	TcdB inh
Cc1ccc(CNCCCn2cnc(C(=O)Nc3ccc(C)c(C)c3)n2)o1	-1	-8	-3	-5	.	14*
CNc1ncc(C(=O)c2ccccc2)s1	0	-7	-3	8	41	.
O=c1[nH]c(=S)n(-c2ccc(Cl)cc2)c(O)c1C=NN1CCOCC1	.	.	0	.	.	.
Cc1cccc(C(N)=NOC(=O)Cc2cccs2)c1	.	.	-52	.	.	.
O=C(NCc1ccc(Cl)cc1)c1ccc(=O)n(Cc2cccc(F)c2)n1	.	.	-13	.	.	.
COCC(=O)Nc1cc(C)cn(Cc2cccc(C(F)(F)F)c2)c1=O	i	-10	-6	6	-3	0
Cc1cc(C)cc(OCCNS(=O)(=O)c2ccc(C)c(C)c2)c1	.	.	-22	.	.	.
C=CC(=O)N1c2ccccc2Sc2ccc(NC(=O)OCC)cc21	i	0	-15	-2	.	.
CC(C)(C)N=C1NN=C(c2cc3ccccc3o2)CS1	i	4	42*	9	22	.
COc1cc(/C(C)=N/NC(=O)CSc2nnc(C)s2)ccc1O	0	9	.	-3	13	11*
CC1CCCCN1c1ncnc2sc3c(c12)CCCC3 (stereo not drawn)	.	.	-10	.	.	.
C#CCCC[C@@H]1OC(=O)CNC(=O)C([C@@H](C)CC)NC(=O)[C@@H]2CCCN2C(=O)C([C@@H](C)CC)OC(=O)[C@H](Cc2ccccc2)N(C)C(=O)[C@H](C(C)C)NC(=O)C1(C)C (stereo partly drawn)	.	5	.	23	.	2
N#C/C(=C(/O)CCl)c1nc2ccccc2[nH]1	-1	27*	-13	-19	16	4
S=C(NNc1ccnc2cc(Cl)ccc12)Nc1ccccc1Cl	-3	8	40*	-6	2	.
O=C(Nc1nnc(-c2ccc(Cl)s2)o1)c1ccc(S(=O)(=O)N2CCCc3ccccc32)cc1	.	.	-5	.	.	.
NNC(=O)c1sc(-c2ccc(Cl)cc2)cc1N	i	-9	-4	3	51*	0
CC(=O)Nc1ccc2c(O)cc(S(=O)(=O)O)cc2c1	-2	-8	12	12	.	0
Cc1ccc2oc(=O)c3cc(C(=O)NCCCN4CCCC(C)C4)sc3c2c1 (stereo not drawn)	-4	-2	-1	-5	51*	2
O=C(Nc1cccc(C(=O)O)c1)Nc1cccc2ccccc12	-1	4	-9	7	30	-1
CCCN1CCCc2cc(CCNC(=O)COc3cccc(C)c3)ccc21	.	.	90*	.	.	.
CN(C)S(=O)(=O)c1cccc(NC(=O)CNC2CCCCC2)c1	i	-5	-11	-7	36	1
CC1(c2ccccc2)NC(=O)N(CC(=O)Nc2nc(-c3ccccn3)cs2)C1=O (stereo not drawn)	i	4	75*	5	.	-1
O=C(Nc1ccc(-c2ccc3nnc(-c4ccccn4)n3n2)cc1)c1cccc(F)c1	.	.	40*	.	.	.
COc1ccc(C(=O)N2CCN(c3ccc(-c4ccc5c(c4)OCO5)nn3)CC2)cc1OC	.	.	-3	.	.	.
COc1ccccc1C1C([N+](=O)[O-])=CC([N+](=O)[O-])=CN1C (stereo not drawn)	0	-2	7	5	5	1
SMILES	Vc quorum ag	PrPC surface inh	PriA SSB inh	CCHFV vOTU inh	DUSP3 inh	TcdB inh
COc1ccccc1/C=N/n1cnnc1	i	2	.	2	3	.
Cc1csc(CN(C)C(=O)C2CCC(=O)N(CCN(C)C)C2)n1 (stereo not drawn)	0	1	3	10	60*	0
CO/N=C/c1ccc(N2CCOCC2)c([N+](=O)[O-])c1	i	-4	.	4	9	2
CN(C)c1ccc(CCNC(=O)C(=O)Nc2ccc(OC(F)(F)F)cc2)cc1	.	.	-11	.	.	.
Cc1ccc(S(=O)(=O)N2CCC(C(=O)OCC(=O)NCCc3ccccc3)CC2)cc1C	1	-2	7	7	.	16*
NC(=O)c1ccc(NC(=O)C2CCCN(c3ccc(-c4ccc(F)cc4)nn3)C2)cc1 (stereo not drawn)	.	.	-10	.	.	.
